Results published in the supplement of paper PMC11732987, “Enantioselective OTUD7B fragment discovery through chemoproteomics screening and high-throughput optimisation” (Communications Chemistry, 2025).

How the values were obtained:
Experiment in all cases: log2 ratio of Biotin-Ahx-Ub-VS probe labelling (fragment/DMSO); higher = less target engagement (more negative = stronger competition), active = hit call of the paper (q ≤ 0.05, log2 ratio ≤ -1)
Settings in all cases: compound concentration: 200 uM; treatment time: 3 h
USP19 = biological target: T1, USP19 (UniProt O94966)
T1 sequence (whole entry): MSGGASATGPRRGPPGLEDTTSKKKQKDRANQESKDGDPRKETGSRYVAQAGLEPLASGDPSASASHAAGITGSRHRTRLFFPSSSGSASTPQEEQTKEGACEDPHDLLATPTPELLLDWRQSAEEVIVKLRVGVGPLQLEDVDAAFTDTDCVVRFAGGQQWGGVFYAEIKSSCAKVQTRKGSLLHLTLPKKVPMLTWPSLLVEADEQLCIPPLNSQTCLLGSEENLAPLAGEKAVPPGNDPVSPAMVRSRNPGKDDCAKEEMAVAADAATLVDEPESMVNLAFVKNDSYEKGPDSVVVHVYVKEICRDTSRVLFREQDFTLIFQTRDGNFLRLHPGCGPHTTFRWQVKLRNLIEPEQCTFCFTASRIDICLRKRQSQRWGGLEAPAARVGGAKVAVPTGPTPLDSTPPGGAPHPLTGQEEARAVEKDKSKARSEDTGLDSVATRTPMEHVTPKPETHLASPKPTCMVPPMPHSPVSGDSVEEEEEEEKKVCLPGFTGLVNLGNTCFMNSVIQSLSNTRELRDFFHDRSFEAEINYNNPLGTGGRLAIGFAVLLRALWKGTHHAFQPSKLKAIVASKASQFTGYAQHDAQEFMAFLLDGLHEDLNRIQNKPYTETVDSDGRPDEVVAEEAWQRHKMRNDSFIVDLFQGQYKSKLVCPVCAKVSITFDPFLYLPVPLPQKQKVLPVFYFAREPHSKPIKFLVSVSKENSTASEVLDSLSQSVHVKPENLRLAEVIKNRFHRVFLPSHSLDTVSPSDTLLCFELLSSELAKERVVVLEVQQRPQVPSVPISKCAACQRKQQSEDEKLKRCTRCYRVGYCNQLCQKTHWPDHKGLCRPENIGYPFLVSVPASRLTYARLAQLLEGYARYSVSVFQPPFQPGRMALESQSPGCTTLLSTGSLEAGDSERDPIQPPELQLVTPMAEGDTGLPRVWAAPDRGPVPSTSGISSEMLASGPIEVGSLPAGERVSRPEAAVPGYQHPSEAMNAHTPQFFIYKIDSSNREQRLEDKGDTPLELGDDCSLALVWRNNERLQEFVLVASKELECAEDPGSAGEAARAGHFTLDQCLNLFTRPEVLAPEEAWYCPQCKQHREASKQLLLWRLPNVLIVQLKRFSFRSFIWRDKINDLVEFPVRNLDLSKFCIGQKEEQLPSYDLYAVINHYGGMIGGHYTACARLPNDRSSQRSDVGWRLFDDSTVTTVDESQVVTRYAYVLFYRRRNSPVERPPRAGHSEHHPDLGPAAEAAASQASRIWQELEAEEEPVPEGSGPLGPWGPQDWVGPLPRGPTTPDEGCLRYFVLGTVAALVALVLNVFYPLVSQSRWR
Method in brief: (§1)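 Fragment (200 µM) or vehicle was incubated for 3 h with triplicate HEK293T lysate samples of 495 µg, which were then treated with Biotin-Ahx-Ub-VS at 0.5 µM final for 1 h. Labelled DUBs were enriched on NeutrAvidin, digested with LysC and trypsin, and analysed by diaPASEF LC-MS/MS. Values are average log2 fragment/vehicle ratios from an unpaired t-test on global-median-normalised Spectronaut label-free quantities, using proteins with ≥2 unique peptides.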

USP22 = biological target: T2, USP22 (UniProt Q9UPT9)
T2 sequence (whole entry): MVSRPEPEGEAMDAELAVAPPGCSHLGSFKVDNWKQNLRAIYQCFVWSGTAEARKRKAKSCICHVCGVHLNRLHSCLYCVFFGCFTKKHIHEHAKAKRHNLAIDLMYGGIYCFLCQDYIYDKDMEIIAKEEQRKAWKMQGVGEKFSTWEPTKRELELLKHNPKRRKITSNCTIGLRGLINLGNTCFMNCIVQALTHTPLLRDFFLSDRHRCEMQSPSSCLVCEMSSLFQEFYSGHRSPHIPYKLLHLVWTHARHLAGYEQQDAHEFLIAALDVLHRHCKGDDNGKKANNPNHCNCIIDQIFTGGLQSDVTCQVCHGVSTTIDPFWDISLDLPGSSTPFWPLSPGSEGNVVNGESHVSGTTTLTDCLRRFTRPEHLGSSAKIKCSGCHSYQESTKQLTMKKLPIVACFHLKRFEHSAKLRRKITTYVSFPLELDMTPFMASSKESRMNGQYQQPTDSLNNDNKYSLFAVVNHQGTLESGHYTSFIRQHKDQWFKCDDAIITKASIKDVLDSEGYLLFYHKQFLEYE
Method in brief: as §1

USP24 = USP24 (UniProt Q9UPU5)
Method in brief: as §1

USP25 = biological target: T3, USP25 (UniProt Q9UHP3)
T3 sequence (whole entry): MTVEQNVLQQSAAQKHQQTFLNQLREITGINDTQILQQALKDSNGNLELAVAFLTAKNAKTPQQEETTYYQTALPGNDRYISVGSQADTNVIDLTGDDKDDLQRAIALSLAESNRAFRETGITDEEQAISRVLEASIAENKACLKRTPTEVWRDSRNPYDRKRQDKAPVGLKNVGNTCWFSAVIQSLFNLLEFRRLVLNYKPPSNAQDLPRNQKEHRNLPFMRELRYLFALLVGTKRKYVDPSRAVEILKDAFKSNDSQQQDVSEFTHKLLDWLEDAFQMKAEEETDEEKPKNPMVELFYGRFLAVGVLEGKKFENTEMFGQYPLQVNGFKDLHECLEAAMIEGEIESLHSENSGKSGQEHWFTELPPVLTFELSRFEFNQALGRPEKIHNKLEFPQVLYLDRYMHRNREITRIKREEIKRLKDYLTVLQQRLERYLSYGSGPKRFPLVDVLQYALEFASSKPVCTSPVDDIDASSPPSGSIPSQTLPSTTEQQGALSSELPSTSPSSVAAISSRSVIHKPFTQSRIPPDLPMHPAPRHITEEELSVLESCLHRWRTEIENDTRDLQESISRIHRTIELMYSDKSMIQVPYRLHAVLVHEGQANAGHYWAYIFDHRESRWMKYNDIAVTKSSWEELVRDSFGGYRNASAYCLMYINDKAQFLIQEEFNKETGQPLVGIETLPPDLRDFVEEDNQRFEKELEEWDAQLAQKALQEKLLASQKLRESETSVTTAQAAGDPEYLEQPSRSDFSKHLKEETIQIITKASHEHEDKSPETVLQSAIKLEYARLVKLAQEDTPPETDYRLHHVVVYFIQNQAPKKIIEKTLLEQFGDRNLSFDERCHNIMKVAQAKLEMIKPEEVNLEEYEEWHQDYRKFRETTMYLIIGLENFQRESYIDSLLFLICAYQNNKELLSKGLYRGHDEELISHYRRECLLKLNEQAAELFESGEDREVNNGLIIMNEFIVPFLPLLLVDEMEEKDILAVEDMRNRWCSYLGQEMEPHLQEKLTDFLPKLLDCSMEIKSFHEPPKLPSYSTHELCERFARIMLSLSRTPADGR
Method in brief: as §1

USP28 = biological target: T4, USP28 (UniProt Q96RU2)
T4 sequence (whole entry): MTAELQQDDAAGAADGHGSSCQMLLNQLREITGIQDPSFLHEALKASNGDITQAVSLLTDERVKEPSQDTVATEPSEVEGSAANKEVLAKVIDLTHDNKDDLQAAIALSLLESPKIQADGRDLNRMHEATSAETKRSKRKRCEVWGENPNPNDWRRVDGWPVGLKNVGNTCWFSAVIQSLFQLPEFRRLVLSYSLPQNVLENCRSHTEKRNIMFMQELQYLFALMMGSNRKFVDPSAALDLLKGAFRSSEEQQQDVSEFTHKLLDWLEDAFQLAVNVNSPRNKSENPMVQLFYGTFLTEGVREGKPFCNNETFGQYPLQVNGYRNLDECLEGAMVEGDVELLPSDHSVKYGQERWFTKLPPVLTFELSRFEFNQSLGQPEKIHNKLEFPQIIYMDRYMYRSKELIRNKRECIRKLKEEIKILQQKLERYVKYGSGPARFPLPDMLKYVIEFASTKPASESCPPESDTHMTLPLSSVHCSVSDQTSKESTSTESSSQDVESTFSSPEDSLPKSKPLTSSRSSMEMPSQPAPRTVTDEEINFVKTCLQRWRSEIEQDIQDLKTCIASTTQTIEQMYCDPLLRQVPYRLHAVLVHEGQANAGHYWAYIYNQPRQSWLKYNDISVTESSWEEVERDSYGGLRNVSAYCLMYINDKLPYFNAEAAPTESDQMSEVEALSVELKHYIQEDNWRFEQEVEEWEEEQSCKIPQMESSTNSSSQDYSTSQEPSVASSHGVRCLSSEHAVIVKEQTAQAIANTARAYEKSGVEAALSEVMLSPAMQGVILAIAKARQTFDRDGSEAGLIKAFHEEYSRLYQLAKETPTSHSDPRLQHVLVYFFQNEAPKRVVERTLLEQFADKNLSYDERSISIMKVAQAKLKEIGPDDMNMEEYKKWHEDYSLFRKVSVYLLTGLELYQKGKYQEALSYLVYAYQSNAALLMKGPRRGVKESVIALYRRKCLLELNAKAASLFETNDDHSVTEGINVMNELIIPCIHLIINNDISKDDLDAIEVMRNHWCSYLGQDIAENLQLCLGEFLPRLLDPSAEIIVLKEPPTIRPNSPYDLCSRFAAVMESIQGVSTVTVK
Method in brief: as §1

Measured: log2 ratio of Biotin-Ahx-Ub-VS probe labelling

Chain of USP24 (Q9UPU5 whole entry): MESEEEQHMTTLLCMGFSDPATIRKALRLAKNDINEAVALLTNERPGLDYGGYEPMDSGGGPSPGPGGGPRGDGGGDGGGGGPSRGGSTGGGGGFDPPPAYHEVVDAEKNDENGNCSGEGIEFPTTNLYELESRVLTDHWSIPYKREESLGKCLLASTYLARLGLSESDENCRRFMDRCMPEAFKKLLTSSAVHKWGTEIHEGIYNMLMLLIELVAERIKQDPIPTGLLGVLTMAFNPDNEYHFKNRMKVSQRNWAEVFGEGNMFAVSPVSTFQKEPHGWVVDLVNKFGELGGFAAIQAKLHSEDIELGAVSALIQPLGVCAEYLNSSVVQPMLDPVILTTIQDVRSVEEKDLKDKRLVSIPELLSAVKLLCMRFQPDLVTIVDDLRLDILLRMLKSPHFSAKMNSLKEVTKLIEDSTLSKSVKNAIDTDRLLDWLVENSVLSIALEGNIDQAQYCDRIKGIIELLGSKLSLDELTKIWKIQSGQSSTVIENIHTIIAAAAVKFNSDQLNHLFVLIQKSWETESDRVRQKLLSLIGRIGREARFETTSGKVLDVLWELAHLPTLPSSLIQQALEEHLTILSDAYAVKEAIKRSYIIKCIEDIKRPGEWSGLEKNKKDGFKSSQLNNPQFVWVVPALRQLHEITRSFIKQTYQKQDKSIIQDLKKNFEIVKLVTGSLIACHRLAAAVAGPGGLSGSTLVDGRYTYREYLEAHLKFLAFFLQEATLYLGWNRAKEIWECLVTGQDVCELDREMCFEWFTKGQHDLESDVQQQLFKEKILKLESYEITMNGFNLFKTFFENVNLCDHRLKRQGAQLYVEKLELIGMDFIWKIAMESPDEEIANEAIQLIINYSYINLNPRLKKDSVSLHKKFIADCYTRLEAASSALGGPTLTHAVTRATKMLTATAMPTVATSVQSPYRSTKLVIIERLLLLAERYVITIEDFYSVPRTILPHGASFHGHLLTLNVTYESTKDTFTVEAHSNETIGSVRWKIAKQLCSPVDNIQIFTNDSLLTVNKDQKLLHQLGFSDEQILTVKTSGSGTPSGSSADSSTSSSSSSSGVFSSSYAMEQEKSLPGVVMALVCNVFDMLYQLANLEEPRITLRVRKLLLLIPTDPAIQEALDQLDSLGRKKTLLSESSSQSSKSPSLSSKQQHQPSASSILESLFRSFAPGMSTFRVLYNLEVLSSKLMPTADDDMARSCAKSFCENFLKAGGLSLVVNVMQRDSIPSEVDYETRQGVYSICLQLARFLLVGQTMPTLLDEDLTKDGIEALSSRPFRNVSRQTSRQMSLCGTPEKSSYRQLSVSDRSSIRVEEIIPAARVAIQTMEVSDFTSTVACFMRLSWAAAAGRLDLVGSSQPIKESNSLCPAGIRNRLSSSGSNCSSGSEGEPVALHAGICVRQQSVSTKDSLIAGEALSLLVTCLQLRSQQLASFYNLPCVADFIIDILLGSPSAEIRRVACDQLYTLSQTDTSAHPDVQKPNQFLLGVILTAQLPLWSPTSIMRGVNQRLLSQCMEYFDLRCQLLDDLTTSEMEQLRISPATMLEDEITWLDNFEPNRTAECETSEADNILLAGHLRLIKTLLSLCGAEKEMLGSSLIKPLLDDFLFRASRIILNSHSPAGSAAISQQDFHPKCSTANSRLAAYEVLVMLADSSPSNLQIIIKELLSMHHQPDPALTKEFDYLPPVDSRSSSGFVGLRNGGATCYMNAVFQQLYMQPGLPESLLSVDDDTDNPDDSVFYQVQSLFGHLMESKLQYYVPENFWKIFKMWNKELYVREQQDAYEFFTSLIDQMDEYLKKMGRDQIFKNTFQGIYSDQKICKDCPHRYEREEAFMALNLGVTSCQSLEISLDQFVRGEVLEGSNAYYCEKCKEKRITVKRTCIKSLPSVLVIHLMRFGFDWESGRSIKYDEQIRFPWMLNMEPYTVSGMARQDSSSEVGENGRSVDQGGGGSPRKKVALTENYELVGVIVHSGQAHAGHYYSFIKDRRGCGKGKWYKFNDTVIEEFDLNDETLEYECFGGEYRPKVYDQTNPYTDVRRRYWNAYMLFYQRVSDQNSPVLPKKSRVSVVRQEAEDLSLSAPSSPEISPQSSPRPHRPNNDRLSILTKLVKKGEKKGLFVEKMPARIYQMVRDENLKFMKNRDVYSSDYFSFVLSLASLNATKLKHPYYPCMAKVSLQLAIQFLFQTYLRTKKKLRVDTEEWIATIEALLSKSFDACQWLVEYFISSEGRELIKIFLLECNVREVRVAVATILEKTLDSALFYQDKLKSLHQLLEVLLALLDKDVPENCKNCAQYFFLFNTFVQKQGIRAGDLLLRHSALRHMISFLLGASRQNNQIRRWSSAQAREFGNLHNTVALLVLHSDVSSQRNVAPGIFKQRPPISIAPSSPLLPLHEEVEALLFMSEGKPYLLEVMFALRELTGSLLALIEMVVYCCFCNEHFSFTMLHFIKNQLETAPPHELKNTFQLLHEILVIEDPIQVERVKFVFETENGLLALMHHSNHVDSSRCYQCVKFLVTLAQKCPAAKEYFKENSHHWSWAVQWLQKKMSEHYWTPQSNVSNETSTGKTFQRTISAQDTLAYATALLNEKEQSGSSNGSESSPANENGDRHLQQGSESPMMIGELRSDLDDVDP

Cc1cccc(N2CCC(NC(=O)CCl)C2=O)c1 (stereo not given)
inactive: USP19 -0.0964 | USP22 0.199 | USP24 -0.149 | USP25 -0.421 | USP28 -0.475
